# Measurements reported in PubChem BioAssay (NCATS).
# Inconclusive results are not listed. The source made the active and inactive calls. Calls follow the shape of the dose curve; as a rule, active = well fitted inhibition curve with a large enough effect; inconclusive = small, poorly fitted or top-dose-only effect; inactive = flat fitted curve, though single readings scatter. Bridge positions count the residues as written; N and C are the ends. Square brackets hold non-standard residues; d marks the D form. Peptide text beside a SMILES is read from it. hArg = N=C(N)NCCCC[C@H](N)C(=O)O; Mpa = O=C(O)CCS
# System: CRL-7250
# Assay: qHTS assay to identify novel small-molecules to repurpose for Merkel cell carcinoma treatment (AID 1296009); also: nearly all actives have a fitted effect of over 60% in size
# Settings: MCC and control cell lines, CellTiter-Glo viability, 72 h; at 44.8 µM (top of the series) unless noted
# Outline: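 CellTiter-Glo luminescence after 72 hr compound exposure at 37 degree celsius gave cell viability. Libraries NPC and MIPE were run as 8- and 11-point dose responses; RLUs normalized to DMSO (negative) and no-cell (cytotoxicity) controls.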
row,Structure (SMILES),outcome
1,COC1=C(OC)C(=O)C(CCCCCCCCCCO)=C(C)C1=O,inactive
2,CCN(CCCCOC(=O)c1ccc(OC)c(OC)c1)C(C)Cc1ccc(OC)cc1 (stereo unspecified),inactive
3,CN(C)CCCOC1(Cc2ccccc2)CCCCCC1,inactive
4,COc1ccc(C(Cl)=C(c2ccc(OC)cc2)c2ccc(OC)cc2)cc1,inactive
5,CSc1ccc(/C=C2/C(C)=C(CC(=O)O)c3cc(F)ccc32)cc1,inactive
6,CCCCCCCCCCCCCCCCCCOCC(O)CO (stereo unspecified),inactive
7,CCCCCC(N)=O,inactive
8,C=C1c2cccc(O)c2C(O)=C2C(=O)[C@]3(O)C(O)=C(C(N)=O)C(=O)[C@@H](N(C)C)[C@@H]3[C@@H](O)[C@H]12,inactive
9,Cc1ccc(Cl)c(OCC(O)CNC(C)(C)C)c1 (stereo unspecified),inactive
10,Cc1[nH]c(C)c(Cl)c(=O)c1Cl,inactive [at 17.4 µM]
11,CCCCC1(COC(=O)CCC(=O)O)C(=O)N(c2ccccc2)N(c2ccccc2)C1=O,inactive
12,CN(C)[C@@H](CCOc1cccc2ccccc12)c1ccccc1,inactive
13,CCCCC(=O)O[C@]1(C(=O)CO)CC[C@H]2[C@@H]3CCC4=CC(=O)CC[C@]4(C)[C@H]3[C@@H](O)C[C@@]21C,inactive
14,CCNC(=O)NCc1cccc(Cl)c1,inactive
15,NC(=O)[C@@H]1CSSCCC(=O)N[C@@H](CCCCN=C(N)N)C(=O)NCC(=O)N[C@@H](CC(=O)O)C(=O)N[C@@H](Cc2c[nH]c3ccccc23)C(=O)N2CCC[C@H]2C(=O)N1 ([Mpa][hArg]GDWPC-NH2; disulfide 1-7),inactive
16,CC(=O)OCC(=O)[C@@]1(O)CCC2C3CCC4=CC(=O)CC[C@]4(C)C3[C@@H](O)C[C@@]21C (stereo partly specified),inactive
